Source: PubChem BioAssay AID1159580 (chemical genetic matrix, 2015)
Where “and” joins values, the source holds several entries; their conditions need not be identical. Equal values may be shown once. The campaign covered roughly 5,500 compounds. About 2,000 (36%) were called active. Not shown: some 18% with an inconclusive outcome. Cut-off read from the data, not from the text of the source: active = normalized growth mostly below about 0.91 (no sharp cut-off); inconclusive = no clear call, values can overlap the other calls; inactive = mostly above about 0.92. This is one part of the list.

Assay: chemical genetic growth profiling, strain panel (AID 1159580);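 note: tested at 20 µM; growth read once vehicle control cultures reached saturation at 30 °C; 1 = growth at the plate median or of vehicle wells; lower values mean less growth of the strain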
Conditions: S. cerevisiae deletion strains, growth OD

Measured: normalized growth

C=C[C@H]1CN2CC[C@H]1C[C@H]2[C@H](O)c1ccnc2ccccc12
inactive: locus YAL013W, strain DEP1, hits give low values 1.01 | locus YAL021C, strain ccr4, hits give low values 1 | locus YAL026C, strain drs2, hits give low values 0.995 | locus YAL030W, strain snc1, hits give low values 0.997 | locus YBL061C, strain skt5, hits give low values 0.995 | locus YBR009C, strain hhf1, hits give low values 0.992 | locus YBR021W, strain FUR4, hits give low values 1.01 | locus YBR023C, strain chs3, hits give low values 0.992 | locus YBR171W, strain sec66, hits give low values 1 | locus YBR229C, strain ROT2, hits give low values 1.01 | locus YBR231C, strain swc5, hits give low values 0.984 | locus YBR279W, strain paf1, hits give low values 1 | locus YCL011C, strain gbp2, hits give low values 1.01 | locus YCL016C, strain dcc1, hits give low values 0.994 | locus YCL029C, strain bik1, hits give low values 0.969 | locus YCL061C, strain MRC1, hits give low values 0.983 | locus YCL069W, strain vba3, hits give low values 1.01 | locus YCR088W, strain abp1, hits give low values 1 | locus YDL005C, strain med2, hits give low values 0.997 | locus YDL035C, strain GPR1, hits give low values 0.986 | locus YDL040C, strain nat1, hits give low values 0.999 | locus YDL074C, strain BRE1, hits give low values 1.04 | locus YDL101C, strain DUN1, hits give low values 0.988 | locus YDL134C, strain PPH21, hits give low values 1 | locus YDL185W, strain tfp1, hits give low values 0.965 | locus YDL192W, strain arf1, hits give low values 0.979 | locus YDR001C, strain nth1, hits give low values 0.986 | locus YDR069C, strain doa4, hits give low values 1.01 | locus YDR101C, strain arx1, hits give low values 0.985 | locus YDR137W, strain rgp1, hits give low values 1.02 | locus YDR150W, strain NUM1, hits give low values 0.966 | locus YDR159W, strain sac3, hits give low values 0.949 | locus YDR162C, strain NBP2, hits give low values 1.01 | locus YDR195W, strain ref2 0.959 | locus YDR297W, strain sur2, hits give low values 1 | locus YDR318W, strain mcm21, hits give low values 0.989 | locus YDR334W, strain swr1, hits give low values 1 | locus YDR335W, strain msn5, hits give low values 0.993 | locus YDR388W, hits give low values 0.979 | locus YDR392W, strain spt3, hits give low values 0.999 | locus YDR502C, strain sam2, hits give low values 0.979 | locus YEL003W, strain gim4, hits give low values 0.995 | locus YEL037C, strain rad23, hits give low values 0.993 | locus YEL061C, strain CIN8 (second series), hits give low values 0.999 | locus YEL061C, strain CIN8, hits give low values 1 | locus YER015W, strain faa2, hits give low values 1 | locus YER016W, strain bim1, hits give low values 0.975 | locus YER110C, hits give low values 0.976 | locus YER111C, strain swi4, hits give low values 1.01 | locus YER155C, strain BEM2 (second series), hits give low values 0.977 | locus YER155C, strain BEM2, hits give low values 0.98 | locus YER167W, strain BCK2, hits give low values 1.01 | locus YFR010W, strain ubp6, hits give low values 1.01 | locus YGL078C, strain dbp3, hits give low values 0.985 | locus YGL086W, strain mad1, hits give low values 0.99 | locus YGL167C, strain pmr1, hits give low values 0.987 | locus YGL173C, strain kem1, hits give low values 0.977 | locus YGL227W, strain vid30, hits give low values 1 | locus YGL240W, strain doc1, hits give low values 0.984 | locus YGL248W, strain PDE1, hits give low values 1.01 | locus YGL253W, strain hxk2, hits give low values 1 | locus YGR078C, strain PAC10, hits give low values 1.01 | locus YGR135W, strain pre9, hits give low values 0.974 | locus YGR229C, strain SMI1, hits give low values 1.02 | locus YGR252W, strain gcn5, hits give low values 0.982 | locus YHR013C, strain ard1, hits give low values 1 | locus YHR027C, strain rpn1, hits give low values 0.997 | locus YHR030C, strain SLT2, hits give low values 1 and 0.969 | locus YHR079C, strain IRE1 (second series), hits give low values 0.986 | locus YHR079C, strain IRE1, hits give low values 0.968 | locus YHR094C, strain hxt1, hits give low values 0.973 | locus YHR129C, strain ARP1, hits give low values 1.01 | locus YHR142W, strain chs7, hits give low values 1 | locus YHR200W, strain rpn10, hits give low values 0.981 | locus YIL066C, strain RNR3, hits give low values 1 | locus YIL073C, strain SPO22, hits give low values 0.927 | locus YIL125W, strain kgd1, hits give low values 0.994 | locus YIR030C, strain dcg1, hits give low values 0.979 | locus YJL092W, strain hpr5, hits give low values 0.999 | locus YJL095W, strain BCK1 (second series), hits give low values 0.998 | locus YJL095W, strain BCK1, hits give low values 1.04 and 0.962 | locus YJL115W, strain asf1, hits give low values 1 | locus YJL129C, strain trk1, hits give low values 0.988 | locus YJL134W, strain LCB3, hits give low values 0.995 | locus YJL154C, strain vps35, hits give low values 1 | locus YJL164C, strain tpk1, hits give low values 1.01 | locus YJL166W, strain qcr8, hits give low values 0.95 | locus YJL168C, strain set2, hits give low values 0.986 | locus YJL187C, strain SWE1 (second series), hits give low values 0.977 | locus YJR043C, strain POL32, hits give low values 1.01 | locus YJR066W, strain TOR1, hits give low values 0.942
